Common to all, as to assay: DAPPL (digital affinity profiling via proximity ligation, sequencing); 10 mM Tris-HCl pH 7.5, 50 mM NaCl, 1 mM DTT, 4% glycerol, room temperature, 30 min; GST-TFs on glutathione beads, 16-mer random dsDNA library, 0.1% formaldehyde crosslink after washing; high values mean tight binding
The target of one experiment is T1, FLI1 (Homo sapiens, UniProt Q01543 1-452).
T1 sequence: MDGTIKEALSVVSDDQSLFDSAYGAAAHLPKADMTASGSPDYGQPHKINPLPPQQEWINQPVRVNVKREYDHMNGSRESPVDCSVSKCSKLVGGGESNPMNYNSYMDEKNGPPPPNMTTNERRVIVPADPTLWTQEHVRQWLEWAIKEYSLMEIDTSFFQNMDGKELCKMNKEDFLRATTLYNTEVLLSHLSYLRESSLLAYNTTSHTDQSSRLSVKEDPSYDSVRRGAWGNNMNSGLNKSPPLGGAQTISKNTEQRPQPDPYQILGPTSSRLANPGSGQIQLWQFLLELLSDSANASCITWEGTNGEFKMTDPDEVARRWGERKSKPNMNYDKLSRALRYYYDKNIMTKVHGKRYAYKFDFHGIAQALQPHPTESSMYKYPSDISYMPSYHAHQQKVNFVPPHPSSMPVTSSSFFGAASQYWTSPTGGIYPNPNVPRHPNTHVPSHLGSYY
The note with it: protein: recombinant; tags: N-terminal GST; dsDNA, one strand shown. A digest of the protocol: (§1)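 In yeast, human transcription factors were expressed with a GST fusion, then pulled down on glutathione beads and given DNA barcodes. Pooled with a tag-only sample, they were exposed to 200 nmole of a 16-mer random double-stranded DNA library (Tris/NaCl/DTT/glycerol buffer, room temperature, 30 min), washed, crosslinked with 0.1% formaldehyde, proximity-ligated using BsaI/T4 ligase for 1 h at 37 °C, PCR-amplified and read on an Illumina NextSeq500. Each hexamer's frequency of reads for a factor, divided by the matching frequency for the tag-only sample, gives the binding signal.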

The target in a further experiment is T2, ELK1 (Homo sapiens, UniProt P19419 1-428).
T2 sequence: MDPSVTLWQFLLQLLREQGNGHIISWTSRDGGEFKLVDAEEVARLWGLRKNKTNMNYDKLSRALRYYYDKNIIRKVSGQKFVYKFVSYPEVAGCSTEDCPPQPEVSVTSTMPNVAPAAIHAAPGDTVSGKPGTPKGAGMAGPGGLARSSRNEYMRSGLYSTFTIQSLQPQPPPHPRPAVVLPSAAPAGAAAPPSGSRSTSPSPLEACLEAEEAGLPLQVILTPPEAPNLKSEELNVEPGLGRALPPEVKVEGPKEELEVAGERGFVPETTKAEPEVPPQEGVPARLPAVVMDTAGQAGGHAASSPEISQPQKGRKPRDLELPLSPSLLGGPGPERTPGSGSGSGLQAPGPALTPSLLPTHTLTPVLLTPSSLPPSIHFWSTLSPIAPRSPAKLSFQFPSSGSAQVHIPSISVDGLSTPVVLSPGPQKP
The note with it: protein: recombinant; tags: N-terminal GST; dsDNA, one strand shown. A digest of the protocol:
as §1

The target of the next experiment is T3, GABPA (Homo sapiens, UniProt Q06546 1-454).
T3 sequence: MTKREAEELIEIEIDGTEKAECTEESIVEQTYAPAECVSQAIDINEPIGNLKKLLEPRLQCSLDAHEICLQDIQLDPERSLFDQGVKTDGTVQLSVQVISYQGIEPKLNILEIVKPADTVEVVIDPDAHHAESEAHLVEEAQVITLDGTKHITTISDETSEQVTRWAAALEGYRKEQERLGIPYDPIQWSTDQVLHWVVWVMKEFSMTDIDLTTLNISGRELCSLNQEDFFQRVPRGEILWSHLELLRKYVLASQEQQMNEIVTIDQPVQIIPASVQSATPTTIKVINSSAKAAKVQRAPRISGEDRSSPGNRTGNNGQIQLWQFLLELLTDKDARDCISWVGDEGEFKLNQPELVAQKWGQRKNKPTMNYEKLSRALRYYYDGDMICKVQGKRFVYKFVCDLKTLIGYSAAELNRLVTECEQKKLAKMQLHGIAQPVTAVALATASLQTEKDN
The conditions noted are these: protein: recombinant; tags: N-terminal GST; dsDNA, one strand shown. A digest of the protocol: as §1

In a further experiment the target is T4, ERG (Homo sapiens, UniProt P11308 1-479).
T4 sequence: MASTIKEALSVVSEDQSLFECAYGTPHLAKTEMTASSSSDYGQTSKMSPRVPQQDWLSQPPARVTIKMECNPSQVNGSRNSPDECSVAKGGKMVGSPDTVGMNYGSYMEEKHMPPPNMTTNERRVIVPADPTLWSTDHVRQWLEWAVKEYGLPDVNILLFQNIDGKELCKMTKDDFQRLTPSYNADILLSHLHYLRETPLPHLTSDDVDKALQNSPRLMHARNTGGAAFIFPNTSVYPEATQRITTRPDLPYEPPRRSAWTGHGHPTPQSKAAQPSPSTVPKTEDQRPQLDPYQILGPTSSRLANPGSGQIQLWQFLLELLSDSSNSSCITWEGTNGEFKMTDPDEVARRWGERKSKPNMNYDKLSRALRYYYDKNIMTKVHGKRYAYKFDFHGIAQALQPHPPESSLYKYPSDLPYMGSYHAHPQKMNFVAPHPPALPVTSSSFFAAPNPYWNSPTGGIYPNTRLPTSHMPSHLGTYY
The conditions noted are these: protein: recombinant; tags: N-terminal GST; dsDNA, one strand shown. A digest of the protocol:
as §1

Another experiment has as its target ELF1 (Homo sapiens, UniProt P32519 1-619). The conditions noted are these: protein: recombinant; tags: N-terminal GST; dsDNA, one strand shown. A digest of the protocol: as §1
A further experiment concerns the target T5, EHF (Homo sapiens, UniProt Q9NZC4 1-300).
T5 sequence: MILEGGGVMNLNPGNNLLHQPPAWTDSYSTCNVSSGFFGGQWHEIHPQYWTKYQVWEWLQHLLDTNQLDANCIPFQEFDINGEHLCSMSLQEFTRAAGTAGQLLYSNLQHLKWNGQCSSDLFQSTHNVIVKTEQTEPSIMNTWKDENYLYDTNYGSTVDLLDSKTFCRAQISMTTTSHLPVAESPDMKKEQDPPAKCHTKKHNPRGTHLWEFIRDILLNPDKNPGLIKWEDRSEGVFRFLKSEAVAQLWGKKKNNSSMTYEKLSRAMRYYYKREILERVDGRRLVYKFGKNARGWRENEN
The conditions noted are these: protein: recombinant; tags: N-terminal GST; dsDNA, one strand shown. A digest of the protocol: as §1

Another experiment addresses SPI1 (Homo sapiens, UniProt P17947 1-270). The conditions noted are these: protein: recombinant; tags: N-terminal GST; dsDNA, one strand shown. A digest of the protocol:
as §1

The target in the next experiment is SPIB (Homo sapiens, UniProt Q01892 1-262). The note with it: protein: recombinant; tags: N-terminal GST; dsDNA, one strand shown. A digest of the protocol: as §1
For the next experiment, the target named is T6, ELK3 (Homo sapiens, UniProt P41970 1-407).
T6 sequence: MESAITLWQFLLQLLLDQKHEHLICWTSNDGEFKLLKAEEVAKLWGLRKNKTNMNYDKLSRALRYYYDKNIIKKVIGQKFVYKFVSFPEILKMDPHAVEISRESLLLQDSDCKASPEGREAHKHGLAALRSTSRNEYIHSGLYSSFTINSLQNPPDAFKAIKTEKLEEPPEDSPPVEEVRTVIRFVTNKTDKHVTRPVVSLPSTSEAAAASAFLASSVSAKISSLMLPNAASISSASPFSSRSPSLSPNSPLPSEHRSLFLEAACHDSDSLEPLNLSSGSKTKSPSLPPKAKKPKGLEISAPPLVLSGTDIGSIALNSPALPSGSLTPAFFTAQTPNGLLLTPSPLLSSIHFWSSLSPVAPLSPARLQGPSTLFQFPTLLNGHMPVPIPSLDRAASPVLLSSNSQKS
The note with it: protein: recombinant; tags: N-terminal GST; dsDNA, one strand shown. A digest of the protocol:
as §1

The next experiment addresses T7, FEV (Homo sapiens, UniProt Q99581 1-238).
T7 sequence: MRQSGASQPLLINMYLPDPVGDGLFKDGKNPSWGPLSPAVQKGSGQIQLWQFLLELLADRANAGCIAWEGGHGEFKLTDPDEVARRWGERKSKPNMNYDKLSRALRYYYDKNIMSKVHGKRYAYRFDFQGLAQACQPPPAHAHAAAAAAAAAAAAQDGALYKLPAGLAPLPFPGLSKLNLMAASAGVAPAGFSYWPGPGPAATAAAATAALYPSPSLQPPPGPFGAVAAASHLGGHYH
The conditions noted are these: protein: recombinant; tags: N-terminal GST; dsDNA, one strand shown. A digest of the protocol: as §1

The target in a further experiment is ETV5 (Homo sapiens, UniProt P41161 1-510). The conditions noted are these: protein: recombinant; tags: N-terminal GST; dsDNA, one strand shown. A digest of the protocol:
as §1

A further experiment addresses HSF1 (Homo sapiens, UniProt Q00613 1-529). The conditions noted are these: protein: recombinant; tags: N-terminal GST; chain copies: 3; dsDNA, one strand shown. A digest of the protocol: as §1
Another experiment concerns the target T8, SPIC (Homo sapiens, UniProt Q8N5J4 1-248).
T8 sequence: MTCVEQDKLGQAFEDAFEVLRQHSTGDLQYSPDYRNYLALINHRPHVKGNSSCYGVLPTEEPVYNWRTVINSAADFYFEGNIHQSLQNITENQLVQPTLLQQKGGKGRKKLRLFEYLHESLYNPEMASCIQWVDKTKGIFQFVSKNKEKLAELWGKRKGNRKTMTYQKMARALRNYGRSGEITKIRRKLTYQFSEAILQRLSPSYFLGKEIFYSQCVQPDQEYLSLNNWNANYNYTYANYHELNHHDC
The note with it: protein: recombinant; tags: N-terminal GST; dsDNA, one strand shown. A digest of the protocol: as §1

The target of the next experiment is ELF4 (Homo sapiens, UniProt Q99607 1-663). The conditions noted are these: protein: recombinant; tags: N-terminal GST; dsDNA, one strand shown. A digest of the protocol:
as §1

For the next experiment, the target named is T9, ELK4 (Homo sapiens, UniProt P28324-2 1-405).
T9 sequence: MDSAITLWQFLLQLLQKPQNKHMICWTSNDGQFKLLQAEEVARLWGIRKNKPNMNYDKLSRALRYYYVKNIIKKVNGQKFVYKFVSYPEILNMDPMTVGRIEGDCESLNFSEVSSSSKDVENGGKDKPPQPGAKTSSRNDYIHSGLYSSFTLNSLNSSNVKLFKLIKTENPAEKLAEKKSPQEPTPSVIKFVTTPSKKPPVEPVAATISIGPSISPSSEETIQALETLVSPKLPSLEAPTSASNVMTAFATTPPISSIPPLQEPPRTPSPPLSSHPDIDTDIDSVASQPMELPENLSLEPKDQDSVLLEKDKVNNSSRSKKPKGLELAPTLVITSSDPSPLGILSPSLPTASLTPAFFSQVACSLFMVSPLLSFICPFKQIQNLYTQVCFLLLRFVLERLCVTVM
The conditions noted are these: protein: recombinant; tags: N-terminal GST; dsDNA, one strand shown. A digest of the protocol: as §1

The next experiment addresses T10, ETV2 (Homo sapiens, UniProt O00321 1-342).
T10 sequence: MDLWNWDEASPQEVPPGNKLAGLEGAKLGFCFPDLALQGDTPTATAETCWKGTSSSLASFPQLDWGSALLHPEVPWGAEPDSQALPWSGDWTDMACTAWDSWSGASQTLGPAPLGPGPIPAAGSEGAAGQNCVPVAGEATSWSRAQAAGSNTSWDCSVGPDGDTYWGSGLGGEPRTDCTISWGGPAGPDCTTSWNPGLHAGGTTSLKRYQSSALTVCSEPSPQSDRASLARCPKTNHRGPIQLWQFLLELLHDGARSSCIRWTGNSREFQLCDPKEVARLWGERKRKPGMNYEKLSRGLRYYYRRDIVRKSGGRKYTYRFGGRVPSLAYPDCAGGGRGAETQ
The note with it: protein: recombinant; tags: N-terminal GST; dsDNA, one strand shown. A digest of the protocol: as §1

The target in a further experiment is T11, ELF3 (Homo sapiens, UniProt P78545 1-371).
T11 sequence: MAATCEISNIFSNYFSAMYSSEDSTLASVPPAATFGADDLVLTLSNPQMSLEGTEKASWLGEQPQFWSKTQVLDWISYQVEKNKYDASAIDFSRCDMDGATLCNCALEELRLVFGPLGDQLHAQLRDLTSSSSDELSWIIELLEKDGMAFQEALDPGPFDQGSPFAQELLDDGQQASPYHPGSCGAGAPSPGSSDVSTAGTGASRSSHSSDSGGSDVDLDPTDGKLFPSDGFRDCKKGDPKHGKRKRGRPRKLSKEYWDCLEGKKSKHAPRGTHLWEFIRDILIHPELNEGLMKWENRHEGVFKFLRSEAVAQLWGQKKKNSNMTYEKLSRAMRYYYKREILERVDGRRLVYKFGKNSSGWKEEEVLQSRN
The conditions noted are these: protein: recombinant; tags: N-terminal GST; dsDNA, one strand shown. A digest of the protocol:
as §1

The target in the next experiment is CRX (Homo sapiens, UniProt O43186 1-299). The note with it: protein: recombinant; tags: N-terminal GST; dsDNA, one strand shown. A digest of the protocol:
as §1

For a further experiment, the target named is ETV1 (Homo sapiens, UniProt P50549 1-477). The conditions noted are these: protein: recombinant; tags: N-terminal GST; dsDNA, one strand shown. A digest of the protocol:
as §1

HSF1, sequence (Q00613 whole entry): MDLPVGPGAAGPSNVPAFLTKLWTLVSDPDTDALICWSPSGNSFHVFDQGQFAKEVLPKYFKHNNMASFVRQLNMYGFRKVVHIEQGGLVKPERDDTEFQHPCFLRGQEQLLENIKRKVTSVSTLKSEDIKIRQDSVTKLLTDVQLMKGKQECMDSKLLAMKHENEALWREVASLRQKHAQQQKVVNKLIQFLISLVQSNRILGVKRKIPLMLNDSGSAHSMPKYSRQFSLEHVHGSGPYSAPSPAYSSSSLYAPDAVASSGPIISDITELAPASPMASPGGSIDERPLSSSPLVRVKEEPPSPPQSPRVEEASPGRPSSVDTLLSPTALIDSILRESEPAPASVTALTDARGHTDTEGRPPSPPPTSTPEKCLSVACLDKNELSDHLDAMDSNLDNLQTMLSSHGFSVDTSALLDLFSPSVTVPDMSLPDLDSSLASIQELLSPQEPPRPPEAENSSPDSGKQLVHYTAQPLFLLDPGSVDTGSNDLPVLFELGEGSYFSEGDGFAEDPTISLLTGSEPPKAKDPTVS
ELF4, sequence (Q99607 whole entry): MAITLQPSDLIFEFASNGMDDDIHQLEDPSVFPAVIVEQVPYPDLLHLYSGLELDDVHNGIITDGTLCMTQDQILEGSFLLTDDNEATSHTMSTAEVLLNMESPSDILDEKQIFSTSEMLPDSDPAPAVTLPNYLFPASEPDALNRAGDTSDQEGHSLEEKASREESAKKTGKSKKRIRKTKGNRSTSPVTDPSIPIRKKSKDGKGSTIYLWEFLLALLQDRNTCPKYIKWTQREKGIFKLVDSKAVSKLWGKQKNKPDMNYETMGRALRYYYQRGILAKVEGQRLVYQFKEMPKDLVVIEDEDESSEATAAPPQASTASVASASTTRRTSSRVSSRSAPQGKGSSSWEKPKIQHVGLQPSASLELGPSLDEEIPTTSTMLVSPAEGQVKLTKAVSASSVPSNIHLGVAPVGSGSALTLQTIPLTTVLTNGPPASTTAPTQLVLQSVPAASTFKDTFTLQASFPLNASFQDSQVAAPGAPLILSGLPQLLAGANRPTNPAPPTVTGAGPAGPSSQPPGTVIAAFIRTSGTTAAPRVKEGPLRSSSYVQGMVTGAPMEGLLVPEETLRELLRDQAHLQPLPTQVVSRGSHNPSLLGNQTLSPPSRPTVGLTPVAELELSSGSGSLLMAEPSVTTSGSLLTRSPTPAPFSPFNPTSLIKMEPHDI
CRX, sequence (O43186 whole entry): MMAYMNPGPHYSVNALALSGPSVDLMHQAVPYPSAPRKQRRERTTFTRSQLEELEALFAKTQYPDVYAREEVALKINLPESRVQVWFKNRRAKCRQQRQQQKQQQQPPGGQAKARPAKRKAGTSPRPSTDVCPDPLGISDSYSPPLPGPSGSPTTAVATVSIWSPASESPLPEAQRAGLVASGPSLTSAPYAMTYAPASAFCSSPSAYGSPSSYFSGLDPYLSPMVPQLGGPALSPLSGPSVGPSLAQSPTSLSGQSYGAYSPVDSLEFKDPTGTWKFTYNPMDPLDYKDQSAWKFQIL
ETV1, sequence (P50549 whole entry): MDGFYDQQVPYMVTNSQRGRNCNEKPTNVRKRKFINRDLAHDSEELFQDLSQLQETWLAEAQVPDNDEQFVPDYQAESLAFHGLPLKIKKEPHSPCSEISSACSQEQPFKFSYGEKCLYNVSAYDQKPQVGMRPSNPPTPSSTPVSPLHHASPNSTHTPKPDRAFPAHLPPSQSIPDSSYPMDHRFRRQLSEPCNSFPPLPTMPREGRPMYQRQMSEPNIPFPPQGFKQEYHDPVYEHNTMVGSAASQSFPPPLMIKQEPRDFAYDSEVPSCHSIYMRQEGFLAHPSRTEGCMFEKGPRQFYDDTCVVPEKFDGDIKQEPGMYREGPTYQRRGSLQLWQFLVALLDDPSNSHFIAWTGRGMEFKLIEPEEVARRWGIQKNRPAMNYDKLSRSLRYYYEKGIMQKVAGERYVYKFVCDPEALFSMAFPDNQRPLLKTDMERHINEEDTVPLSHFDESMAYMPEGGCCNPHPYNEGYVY
ELF1, sequence (P32519 whole entry): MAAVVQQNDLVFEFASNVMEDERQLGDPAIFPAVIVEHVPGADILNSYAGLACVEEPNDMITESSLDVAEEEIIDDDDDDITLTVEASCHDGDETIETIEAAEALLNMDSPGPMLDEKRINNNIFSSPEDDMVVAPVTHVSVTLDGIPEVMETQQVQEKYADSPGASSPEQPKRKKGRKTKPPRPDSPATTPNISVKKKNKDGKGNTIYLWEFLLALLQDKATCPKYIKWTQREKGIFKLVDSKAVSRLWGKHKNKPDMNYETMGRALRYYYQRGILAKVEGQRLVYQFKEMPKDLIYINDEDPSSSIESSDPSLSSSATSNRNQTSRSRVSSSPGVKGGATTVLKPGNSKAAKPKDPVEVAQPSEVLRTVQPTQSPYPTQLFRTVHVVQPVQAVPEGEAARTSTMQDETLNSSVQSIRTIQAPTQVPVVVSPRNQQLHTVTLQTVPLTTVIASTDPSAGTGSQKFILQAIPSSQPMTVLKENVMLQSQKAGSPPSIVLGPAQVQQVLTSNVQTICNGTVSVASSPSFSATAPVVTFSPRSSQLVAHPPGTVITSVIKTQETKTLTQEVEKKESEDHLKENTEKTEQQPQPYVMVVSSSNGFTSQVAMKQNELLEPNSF
SPIB, sequence (Q01892 whole entry): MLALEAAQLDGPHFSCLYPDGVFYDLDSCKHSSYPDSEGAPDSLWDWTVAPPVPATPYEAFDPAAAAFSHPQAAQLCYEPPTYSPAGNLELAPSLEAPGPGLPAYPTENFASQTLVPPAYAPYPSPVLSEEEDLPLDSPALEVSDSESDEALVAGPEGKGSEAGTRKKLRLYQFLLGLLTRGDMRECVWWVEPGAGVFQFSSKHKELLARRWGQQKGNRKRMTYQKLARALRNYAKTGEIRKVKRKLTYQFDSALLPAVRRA
ETV5, sequence (P41161 whole entry): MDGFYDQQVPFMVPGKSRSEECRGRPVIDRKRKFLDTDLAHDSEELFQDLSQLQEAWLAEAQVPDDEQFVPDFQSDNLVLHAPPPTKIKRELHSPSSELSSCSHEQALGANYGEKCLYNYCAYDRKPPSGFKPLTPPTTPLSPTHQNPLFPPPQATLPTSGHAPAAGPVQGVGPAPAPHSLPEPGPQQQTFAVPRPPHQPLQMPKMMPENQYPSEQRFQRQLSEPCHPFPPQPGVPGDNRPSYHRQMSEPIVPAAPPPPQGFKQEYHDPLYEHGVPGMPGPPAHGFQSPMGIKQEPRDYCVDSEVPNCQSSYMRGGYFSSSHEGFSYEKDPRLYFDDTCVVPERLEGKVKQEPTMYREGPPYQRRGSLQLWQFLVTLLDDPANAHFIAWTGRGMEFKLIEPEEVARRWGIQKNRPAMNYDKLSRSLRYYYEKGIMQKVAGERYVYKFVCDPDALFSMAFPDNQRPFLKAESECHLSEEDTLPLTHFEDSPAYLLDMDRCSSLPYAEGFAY

As to TATACC, the binding signal was 1.29 fold enrichment (6-mer frequency, TF over GST control) with FLI1; 1.31 fold enrichment (6-mer frequency, TF over GST control) with ELK1; 1.18 fold enrichment (6-mer frequency, TF over GST control) with GABPA; 1.2 fold enrichment (6-mer frequency, TF over GST control) with ERG; 1.18 fold enrichment (6-mer frequency, TF over GST control) with ELF1; 1.21 fold enrichment (6-mer frequency, TF over GST control) with EHF. Further, the binding signal in the experiment with SPI1 is 1.05 fold enrichment (6-mer frequency, TF over GST control); with SPIB it was 1.27 fold enrichment (6-mer frequency, TF over GST control); with ELK3, 1.16 fold enrichment (6-mer frequency, TF over GST control); with FEV, 1.23 fold enrichment (6-mer frequency, TF over GST control); in the experiment with ETV5, 1.09 fold enrichment (6-mer frequency, TF over GST control); with HSF1, 1.1 fold enrichment (6-mer frequency, TF over GST control). The binding signal with SPIC is 1.14 fold enrichment (6-mer frequency, TF over GST control); with ELF4, 1.21 fold enrichment (6-mer frequency, TF over GST control); with ELK4 it was 1.22 fold enrichment (6-mer frequency, TF over GST control); with ETV2, 1.15 fold enrichment (6-mer frequency, TF over GST control); in the experiment with ELF3, 1.12 fold enrichment (6-mer frequency, TF over GST control); with CRX, 1.26 fold enrichment (6-mer frequency, TF over GST control). In addition, the binding signal with ETV1 is 1.31 fold enrichment (6-mer frequency, TF over GST control).
